Inconclusive results are not listed. Where a call stands in place of a potency, no number is given. Activity calls are given as the source filed them. The call rests on the fitted dose curve; in most records, active means well fitted inhibition curve with a large enough effect; inconclusive means small, poorly fitted or top-dose-only effect, or effect the other way; inactive means flat fitted curve, though single readings scatter.
Potency means the concentration at half of the fitted maximal effect.

Sequence of Ubiquitin carboxyl-terminal hydrolase 2 (Homo sapiens) (O75604 whole entry, looked up): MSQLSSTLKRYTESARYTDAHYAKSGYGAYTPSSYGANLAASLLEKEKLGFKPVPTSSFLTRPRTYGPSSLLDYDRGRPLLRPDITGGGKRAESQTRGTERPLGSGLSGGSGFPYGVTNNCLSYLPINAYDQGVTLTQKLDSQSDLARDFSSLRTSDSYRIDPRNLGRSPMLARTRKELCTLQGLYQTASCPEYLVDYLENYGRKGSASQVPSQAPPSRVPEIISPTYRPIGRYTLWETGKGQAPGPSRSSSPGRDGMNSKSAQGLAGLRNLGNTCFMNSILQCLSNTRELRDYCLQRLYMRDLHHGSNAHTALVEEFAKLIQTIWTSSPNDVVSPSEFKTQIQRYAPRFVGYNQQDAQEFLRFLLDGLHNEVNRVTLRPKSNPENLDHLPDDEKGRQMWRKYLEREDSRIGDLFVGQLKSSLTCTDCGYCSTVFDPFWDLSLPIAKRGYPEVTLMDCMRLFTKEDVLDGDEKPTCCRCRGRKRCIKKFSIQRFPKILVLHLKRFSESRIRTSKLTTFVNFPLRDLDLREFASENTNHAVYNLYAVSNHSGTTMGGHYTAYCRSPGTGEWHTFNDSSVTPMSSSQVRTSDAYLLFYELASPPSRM

The experiment addresses Ubiquitin carboxyl-terminal hydrolase 2 (Homo sapiens) (UniProt O75604). Kind of experiment: Ub-rhodamine 110 based assay for inhibitors Ubiquitin-specific Protease USP2a. Further: nearly all actives have a fitted effect of over 50% in size. The settings on record: USP2a Ub-rhodamine110 cleavage, fluorescence; series mostly up to 38.3 µM. In short, it runs like this:
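Kinetic fluorescence (485/531 nm) read each minute over 7 min after adding Ub-Rhod110 (150 nM final) to USP2a (5 nM final). The enzyme had 30 min RT exposure to compounds beforehand in Tris pH 8.0 buffer with CaCl2, CHAPS and beta-ME.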
Take `Cc1cc(C)n2nc(S(=O)(=O)NCCc3ccccc3)nc2n1`: the Potency result was “inactive”.
In the case of `FC(F)Sc1ccc(NC(=S)NC2CCCCC2)cc1` it was “inactive”; in that of `Cc1ccc(S(=O)(=O)N2[C@@H](c3ccccc3F)C(C(=O)O)=CC[C@H]2c2ccc(Cl)c(Cl)c2)cc1`, 11.2 µM (active); in that of `O=C(/C=C/c1ccc(Cl)c([N+](=O)[O-])c1)Nc1ccc(N2CCCC2)cc1`, 12.6 µM (active).
In the case of `Cc1ccc(S(=O)(=O)N2CCOCC2)cc1NC(=O)CN1C(=O)NC(C)(c2ccc(Cl)cc2Cl)C1=O` (centres undefined) it was “inactive”; in that of `O=C1NC(=Nc2ccccc2)S/C1=C\C=C\c1ccco1`, 5.62 µM (active); in that of `CCOC(=O)Nc1nnc(CCc2ccccc2)s1`, “inactive”.
As to `COc1cccc(C(=O)NCc2ccc3[nH]c(C)cc3c2)c1`, the Potency entry is “inactive”.
In the case of `CCC/C(O)=C1\C(=O)CC(C)(C)CC1=Nc1ccc(OC)cc1OC` it was “inactive”; in that of `O=C1NCC(CN(c2ccccc2)c2ccccc2)O1` (centres undefined), “inactive”.
In the case of `CCOC(=O)CN1C(=O)S/C(=C/c2ccc(O)c([N+](=O)[O-])c2)C1=O` it was “inactive”; in that of `Cc1ccc(C(=O)NCc2ccc3c(c2)OCO3)cc1N1CCCC1=O`, “inactive”.
In the case of `COc1ccc2[nH]c(=O)c(CN(C3CCCCC3)C(c3nnnn3Cc3ccco3)C(C)C)cc2c1` (centres undefined) it was 3.98 µM (active); in that of `Cc1ccc(C)c(S(=O)(=O)N2CCN(C(=O)/C=C/c3ccco3)CC2)c1`, 10 µM (active).
Regarding `O=C(c1ccccc1)N1CCN(C2C3CC4CC(C3)CC2C4)CC1` (centres undefined), the Potency result is “inactive”.
`Cc1cccc(NC(=S)NCc2ccc3c(c2)cc(C)n3C)c1C`: the Potency result is “inactive”.
The result for `O=C(Nc1ccc2c(c1)OCO2)NC1(C(F)(F)F)Oc2ccccc2O1` reads “inactive”; that for `CCN(CC)S(=O)(=O)c1ccc(Cl)c(NC(=O)COC(=O)c2c(C)noc2C)c1`, “inactive”.
The result for `O=C1/C(=C/C=C/c2ccco2)SC(=S)N1c1ccc(O)cc1` reads 3.55 µM (active).
With `CC(C)(C)C1CCc2nc(NC(=O)Cc3cn4ccsc4n3)sc2C1` (centres undefined), the Potency entry was “inactive”.
`C=CCSC1=N/C(=C\C=C\c2ccco2)C(=O)S1`: the Potency was 10 µM (active).
Consider `CCCn1c(NC(=O)c2ccc(Br)cc2)nc2ccccc21`, for which the Potency result is “inactive”.
The result for `NS(=O)(=O)c1ccc(NC(=O)CN2CCCCC2)cc1` reads “inactive”.
In the case of `O=C(O)C(Cc1ccccc1)N1C(=O)/C(=C/C=C/c2ccco2)SC1=S` (centres undefined) it was 11.2 µM (active).
In the case of `O=C(O)C1Nc2c(O)cc(Cl)c([N+](=O)[O-])c2C2C=CCC12` (centres undefined) it was 3.98 µM (active); in that of `CCN(CC(=O)Nc1ccc(NC(C)=O)cc1)C(=O)c1ccc(N2CCC(C)CC2)c([N+](=O)[O-])c1`, “inactive”; in that of `N#Cc1c(-c2cccs2)nc(SCc2ccc(Cl)cc2)[nH]c1=O`, 10 µM (active).
With `CCCC(c1nnnn1Cc1ccc(OC)cc1)N1CCC(C(N)=O)CC1` (centres undefined), the Potency result is “inactive”.
In the case of `CCC(C)NC(=O)C1CN(S(=O)(=O)c2ccccc2)CCN1S(=O)(=O)c1ccccc1` (centres undefined) it was “inactive”; in that of `CNC(=O)NC(=O)CSc1ccc(NC(C)=O)cc1`, “inactive”.
In the case of `O=C(OCC(=O)N1CCCCC1)c1cc2ccccc2cc1O`, the Potency entry was “inactive”.
The result for `O=C(CC1Oc2ccccc2NC1=O)NCc1ccc(Cl)cc1` (centres undefined) reads “inactive”; that for `O=C(Oc1ccccc1C(=O)Nc1ccccc1)c1ccccc1Br`, “inactive”.
With `Cc1cc(N2CCC(C(=O)NC3CC3)CC2)nc(-c2ccccc2)n1`, the Potency entry is “inactive”.
The result for `Cc1cc(-c2nnc3n2N=C(c2ccc(-c4ccccc4)cc2)CS3)n[nH]1` reads 11.2 µM (active); that for `O=C(CC(C(=O)O)C1CCCO1)NCCc1ccc2c(c1)OCO2` (centres undefined), “inactive”.
In the case of `COc1cc(NC(=O)COC(=O)CSc2ccccc2F)c(C)cc1[N+](=O)[O-]` it was “inactive”; in that of `CCn1nnnc1SCC(=O)Nc1cccc(C)n1`, “inactive”.
As to `CCOc1ccccc1C(=O)N[C@H](C(=O)Nc1ccc(OC)c(S(=O)(=O)N2CCOCC2)c1)C(C)C`, the Potency result is “inactive”.

The record behind these values is PubChem BioAssay AID493170 (National Center for Advancing Translational Sciences (NCATS), 2011).
